Measurements reported in PubChem BioAssay (NCATS).
Inconclusive results are not listed. Calls of active or inactive are those of the source. Unless noted, calls come from the whole dose curve; as a rule, active = well fitted curve in the direction sought with a large enough effect; inconclusive = small, poorly fitted or top-dose-only effect, or another doubt; inactive = no such curve, though single readings can be large; an effect the other way counts as inactive or inconclusive.

How the values were obtained:
[1] = Cell Viability - BJ (AID 421; calls by dose curve;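 note: potency is the fitted concentration of half-maximal effect; cells exposed to compound for 40 hours at 37 °C before readout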); conditions: BJ fibroblast viability, qHTS
Summary of the method: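 Cytotoxicity as drop in intracellular ATP (CellTiter-Glo, 20 min RT) after 40 hr compound exposure of BJ fibroblasts at 37 °C. Titrations scaled between DMSO and 100 uM tamoxifen, Hill-fitted for AC50.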

[2] = Cell Viability - Jurkat (AID 426;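 active = dose-dependent loss of cell ATP signal giving a full or clear fitted curve, ranked by lower potency value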;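 note: potency is the fitted concentration of half-maximal effect; cells exposed to compound for 40 hours at 37 °C before ATP read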); conditions: qHTS
Summary of the method: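 Cells of the human T-cell leukemia line Jurkat (E6-1) are seeded at 5000 per well, treated with compound across a concentration range for 40 hours at 37 °C, then lysed with CellTiter-Glo; luminescence reports ATP.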

[3] = Cell Viability - Hek293 (AID 427;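 active = compounds whose dose-response curve shows a full or clear partial loss of cell viability, called from curve shape rather than a numeric limit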;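 note: potency is the fitted concentration of half-maximal effect; cells exposed to compound for 40 hours at 37 °C before reading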); conditions: qHTS
Summary of the method: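 Luminescent ATP content (CellTiter-Glo, 20 min at room temperature) was measured after a 40 hr, 37 °C compound exposure of HEK293 cells. AC50 values came from Hill-equation fits of qHTS concentration-response data normalized to DMSO and 100 uM tamoxifen.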

[4] = Cell Viability - HepG2 (AID 433; calls by dose curve;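 note: potency is the fitted concentration of half-maximal effect; potency for ATP loss meaning cytotoxicity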); conditions: qHTS
Summary of the method: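 Read-out is luciferase-based quantitation of cellular ATP as a measure of viable HepG2 cells after 40 h treatment at 37 °C. Signal decrease is scaled between DMSO-only and 100 uM tamoxifen controls, with AC50 fitted by the Hill equation.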

[5] = Cell Viability - MRC5 (AID 434; calls by dose curve;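 note: potency is the fitted concentration of half-maximal effect; potency reflects cytotoxicity seen as loss of intracellular ATP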); conditions: MRC5 lung fibroblast viability, qHTS
Summary of the method: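 AC50 values come from Hill-equation fits of intracellular ATP loss, measured by CellTiter-Glo luminescence. Normal lung fibroblasts (MRC5) had 40 hr compound treatment at 37 C, normalized between DMSO and 100 uM tamoxifen.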

[6] = Cell Viability - SK-N-SH (AID 435; calls by dose curve;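 note: potency is the fitted concentration of half-maximal effect; compound exposure lasted 40 h at 37 °C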); conditions: SK-N-SH neuroblastoma cell viability qHTS
Summary of the method: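 Luminescent ATP signal served as the viability read-out after 40 hours of compound treatment of human neuroblastoma SK-N-SH cells. Concentration-response data, scaled between DMSO and 100 uM tamoxifen, gave AC50 values by standard Hill modeling.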

[7] = molecular target: Mitogen-activated protein kinase 10 (Mus musculus) (UniProt Q61831); experiment: JNK3 AlphaScreen Assay (AID 530; active = well fitted curve in either direction with a large enough effect, not every such curve was filed as active;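 note: kinase came from lysate of stimulated human HepG2 cells; signal reports phosphorylation of biotinylated GST-cJun 1-79 at Ser73 with 10 µM ATP; % is set by controls: 0 for no effect and ±100 for the full control effect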); conditions: JNK3 lysate, c-Jun phosphorylation; series mostly up to 57.1 µM
Summary of the method: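 qHTS titrations with 15 min compound pre-incubation before adding ATP (10 uM final). Read-out: AlphaScreen of Ser73-phosphorylated biotin-GST-cJun using HepG2 lysate JNK3 activated by IL-1β and TNFα.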

[8] = Cell Viability - N2a (AID 540); conditions: N2a mouse neuroblastoma cell viability; activity change, negative = cytotoxicity: at 92.2 µM (top of the series);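 note: cells exposed to compound for 40 h at 37 °C; plate controls were DMSO alone for no effect and tamoxifen control for full effect; nearly all actives have a fitted effect of over 45% in size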
Summary of the method: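 Cytotoxicity was scored as loss of cellular ATP in N2a cells, a mouse neuroblastoma line. Compounds are applied in a qHTS concentration series for 40 hr at 37 °C.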

[9] = Cell Viability - NIH 3T3 (AID 541); conditions: NIH 3T3 cell viability, qHTS; activity change, negative = cytotoxicity: at 92.2 µM (top of the series);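 note: plate controls were DMSO alone for no effect and tamoxifen positive control for full effect; nearly all actives have a fitted effect of over 25% in size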
Summary of the method: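 Cells seeded at 1000/well, rested 5 hr at 37 °C, then dosed and incubated 40 hr at 37 °C. CellTiter-Glo added, 20 min room temperature, luminescence read. AC50 by Hill fit.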

[10] = Cell Viability - HUV-EC-C (AID 542); conditions: HUV-EC-C endothelial cell viability, qHTS; series mostly up to 92.2 µM; note: % is set by controls: 0 for no effect and ±100 for the full control effect; nearly all actives have a fitted effect of over 35% in size
Summary of the method: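 Cells were seeded at 1000 per well and incubated 5 hr at 37 °C before compound addition. After 40 hr at 37 °C, CellTiter-Glo reagent was added for 20 min and luminescence read. AC50 values came from Hill-equation modelling.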

[11] = Cell Viability - H-4-II-E (AID 543); conditions: H-4-II-E rat hepatoma viability; series mostly up to 92.2 µM; note: % is set by controls: 0 for no effect and ±100 for the full control effect; nearly all actives have a fitted effect of over 35% in size
Summary of the method: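 Cells seeded at 1500 per well and rested 5 hr; compounds added; 40 hr incubation at 37 °C; CellTiter-Glo added, 20 min at room temperature; luminescence read. Hill-equation fits gave AC50.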

[12] = Cell Viability - SH-SY5Y (AID 544); conditions: SH-SY5Y neuroblastoma cell viability; viability change, negative = cytotoxic: at 92.2 µM (top of the series); note: nearly all actives have a fitted effect of over 55% in size
Summary of the method: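 Cells were plated at 1500 per well and allowed 5 hr at 37 °C. Compounds were added across a concentration range and incubated 40 hr at 37 °C. CellTiter-Glo was added for 20 min at room temperature before luminescence reading.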

[13] = Cell Viability - Renal Proximal Tubule (AID 545); conditions: renal proximal tubule cells viability, primary cells of rat origin; series mostly up to 91.7 µM; note: nearly all actives have a fitted effect of over 40% in size
Summary of the method: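 Luminescent ATP signal (CellTiter-Glo) served as the viability read-out after 40 hr compound exposure of freshly isolated rat proximal tubule cells at 37 °C. Concentration-dependent ATP loss was fitted with the Hill equation to give AC50.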

[14] = Cell Viability - Mesenchymal (AID 546); conditions: mesenchymal cells viability, qHTS; series mostly up to 91.7 µM;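 note: cells exposed to compound for 40 hours before reading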
Summary of the method: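 CellTiter-Glo luminescence (intracellular ATP, 20 min room temperature) after 40 hr compound exposure at 37 °C of 1000 glomerulus-derived human kidney mesenchymal cells/well; AC50 values obtained by fitting qHTS concentration-response data to the Hill equation.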

[15] = Cellular Toxicity (caspase-3) HepG2 (AID 654); conditions: HepG2 caspase-3 activation, luminescence; series mostly up to 92.2 µM;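 note: cells exposed to compound for 16 hours before reading; 0% = DMSO alone and 100% = caspase signal from 100 µM tamoxifen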
Summary of the method: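 Caspase 3/7 activation in HepG2 is measured as rising luminescence after a 16 hr treatment at 37 °C. Values are scaled between DMSO basal and 100 uM tamoxifen, and AC50 is fitted with the Hill equation.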

[16] = Cellular Toxicity (caspase-3) Jurkat (AID 655); conditions: Jurkat caspase-3 activation, luminescence; caspase-3 activation: at 92.2 µM (top of the series), DMSO = 0%, tamoxifen = 100%;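 note: cells exposed to compound for 16 h at 37 °C before reading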
Summary of the method: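 5000 Jurkat cells/well; compound 16 hr, 37 °C; Caspase-Glo 3/7 added, 20 min RT; luminescence read. Norm: DMSO = 0%, tamoxifen 100 uM = 100%. AC50, Hill model.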

[17] = Cellular Toxicity (caspase-3) HUV-EC-C (AID 656); conditions: HUV-EC-C cells, caspase-3 activation (apoptosis), vehicle = 0, 100 µM tamoxifen = 100%; series mostly up to 92.2 µM
Summary of the method: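 qHTS; HUV-EC-C, 1000 cells/well; 5 hr settle, 16 hr cmpd, 37°C; Caspase-Glo 3/7, 20 min RT; luminescence. Norm: DMSO = 0%, tamoxifen 100 uM = 100%. Hill-fit AC50.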

[18] = Cellular Toxicity (caspase-3) SHSY5Y (AID 657); conditions: SH-SY5Y caspase-3 activation, DMSO zero, 10 µM staurosporine = 100%; series mostly up to 91.7 µM;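 note: cells exposed to compound for 16 hours at 37 °C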
Summary of the method: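 qHTS, SH-SY5Y, 1500 cells/well, 5 h pre-incubation 37 °C; compound 16 h 37 °C; Caspase-Glo 3/7 1 h RT; luminescence. Norm.: DMSO = 0, 10 uM staurosporine = 100%. Hill fit → AC50.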

[19] = Cellular Toxicity (caspase-3) BJ (AID 658); conditions: BJ fibroblasts, luminescence, normalized: DMSO 0%, staurosporine 100%; series mostly up to 91.7 µM;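 note: cells exposed to compound for 16 hours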
Summary of the method: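 Caspase-Glo 3/7 luminescence, read 1 hr after reagent at room temperature, in normal BJ fibroblasts exposed 16 hours at 37 °C. AC50 values from Hill-equation concentration-response, scaled between DMSO basal and 10 uM staurosporine as 100%.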

[20] = Cellular Toxicity (caspase-3) MRC-5 (AID 659); conditions: MRC-5 cells, luminescence, normalized: DMSO 0%, 10 µM staurosporine 100%; series mostly up to 91.7 µM
Summary of the method: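 Luminescent Caspase-Glo 3/7 read-out (1 h, room temperature) after a 16 h, 37 °C compound exposure of MRC-5 lung fibroblasts at 1500 cells/well. Concentration-response AC50 from Hill equation; 0% DMSO, 100% 10 uM staurosporine.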

CC(=O)CCc1ccccc1
inactive: Potency [1] > 92 µM | Potency [2] > 92 µM | Potency [3] > 92 µM | Potency [4] > 92 µM | Potency [5] > 92 µM | Potency [6] > 92 µM | outcome [7] | activity change, negative = cytotoxicity [8] -2.11% | Potency [9] | Potency [10] | Potency [11] | Potency [12] | Potency [13] | Potency [14] | Potency [15] | caspase-3 activation [16] -1.19% | outcome [17] | outcome [18] | outcome [19] | outcome [20]

Cc1ccc(C)o1
inactive: Potency [1] > 92 µM | Potency [2] > 92 µM | Potency [3] > 92 µM | Potency [4] > 92 µM | Potency [5] > 92 µM | Potency [6] > 92 µM | outcome [7] | activity change, negative = cytotoxicity [8] -9.8% | Potency [9] | Potency [10] | Potency [11] | Potency [12] | Potency [13] | Potency [14] | Potency [15] | caspase-3 activation [16] 1.7% | outcome [17] | outcome [18] | outcome [19] | outcome [20]

CCCCCCCN
inactive: Potency [1] > 92 µM | Potency [2] > 92 µM | Potency [3] > 92 µM | Potency [4] > 92 µM | Potency [5] > 92 µM | Potency [6] > 92 µM | outcome [7] | activity change, negative = cytotoxicity [8] -10.2% | Potency [9] | Potency [10] | Potency [11] | Potency [12] | Potency [13] | Potency [14] | Potency [15] | caspase-3 activation [16] -1.01% | outcome [17] | outcome [18] | outcome [19] | outcome [20]

CCCCOCCOCCOCCCC
inactive: Potency [1] > 92 µM | Potency [2] > 92 µM | Potency [3] > 92 µM | Potency [4] > 92 µM | Potency [5] > 92 µM | Potency [6] > 92 µM | outcome [7] | activity change, negative = cytotoxicity [8] 3.3% | Potency [9] | Potency [10] | Potency [11] | Potency [12] | Potency [13] | Potency [14] | Potency [15] | caspase-3 activation [16] 0.193% | outcome [17] | outcome [18] | outcome [19] | outcome [20]

C=C(C)C1CC=C(C)C(OC(C)=O)C1 (stereo not given)
inactive: Potency [1] > 92 µM | Potency [2] > 92 µM | Potency [3] > 92 µM | Potency [4] > 92 µM | Potency [5] > 92 µM | Potency [6] > 92 µM | outcome [7] | activity change, negative = cytotoxicity [8] -2.86% | Potency [9] | Potency [10] | Potency [11] | Potency [12] | Potency [13] | Potency [14] | Potency [15] | caspase-3 activation [16] 0.979% | outcome [17] | outcome [18] | outcome [19] | outcome [20]
